Results filed as inconclusive are left out. Calls of active or inactive are those of the source. Unless noted, calls follow the shape of the dose curve; as a rule, active = well fitted curve in either direction with a large enough effect (not every such curve was filed as active); inconclusive = small, poorly fitted or top-dose-only effect, or another doubt; inactive = flat fitted curve, though single readings scatter.
Assays:
[1] = molecular target: Lysosomal acid glucosylceramidase (Homo sapiens) (UniProt P04062); assay: Glucocerebrosidase-p2 (AID 348; in the data active = potency below about 10 µM; also: potency is read from the fitted curve at half-maximal effect); details: purified GBA, blue fluorogenic substrate, 40 min
Lysosomal acid glucosylceramidase (Homo sapiens), sequence (P04062 whole entry, looked up): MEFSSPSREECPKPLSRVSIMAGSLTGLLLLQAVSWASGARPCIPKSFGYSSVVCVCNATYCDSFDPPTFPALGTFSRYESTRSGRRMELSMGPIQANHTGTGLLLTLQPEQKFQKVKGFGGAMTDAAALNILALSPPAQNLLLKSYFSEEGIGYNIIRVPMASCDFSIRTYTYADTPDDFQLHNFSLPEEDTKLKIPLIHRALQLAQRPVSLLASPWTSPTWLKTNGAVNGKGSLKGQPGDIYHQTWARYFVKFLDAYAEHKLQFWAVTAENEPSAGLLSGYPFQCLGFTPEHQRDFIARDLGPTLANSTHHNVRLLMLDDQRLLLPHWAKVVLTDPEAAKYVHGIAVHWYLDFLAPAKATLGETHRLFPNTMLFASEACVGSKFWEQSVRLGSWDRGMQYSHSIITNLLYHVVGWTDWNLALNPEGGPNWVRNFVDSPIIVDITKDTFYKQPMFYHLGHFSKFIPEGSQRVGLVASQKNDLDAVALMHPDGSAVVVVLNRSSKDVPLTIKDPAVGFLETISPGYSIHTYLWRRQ
Outline: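 Normal human glucocerebrosidase (0.2 nM) with blue fluorogenic substrate (80 uM final) in citrate/phosphate pH 5.9 with 10mM sodium taurocholate, 0.01% tween-20; 40 min RT, NaOH/glycine stop; fluorescence Ex 365/Em 440; AC50 from a titration from 0.6 nM upwards.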

[2] = AP1 Signaling Pathway (AID 357); details: ME-180 AP-1-bla reporter, EGF-induced, beta-lactamase ratio, 5 h; at 7.69 µM (top of the series) unless noted;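 also: ME-180 reporter cells stimulated with EGF at its EC50 level; % is scaled to controls: 0 for no effect and ±100 for the full control effect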
Outline: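 Cells are seeded overnight, exposed to compound titrations and an EC50 level of EGF for 5 hours at 37 °C, then loaded with CCF4 dye for 2.5 hours. Beta-lactamase activity under the AP-1 element is read as a blue/green ratio.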

[3] = NFAT Signaling Pathway (AID 444); details: Jurkat NFAT-bla M1, carbachol, beta-lactamase ratio, 5 h; at 7.69 µM (top of the series) unless noted;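 also: carbachol stimulus at about its EC50 of 1 µM final; % is scaled to controls: 0 for no effect and ±100 for the full control effect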
Outline: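 Read-out: CCF4 FRET ratio (460 nm/530 nm) after 1 h RT dye loading, used for %activity and AC50 from titration series. Cells: Jurkat NFAT-β-lactamase/M1 line, treated with compound plus 1 uM carbachol for 5 h, 37 °C.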

[4] = Stat Signaling Pathway (AID 446); details: ME-180 SIE beta-lactamase reporter, IL-6 stimulated, 5 h; at 7.69 µM (top of the series) unless noted;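 also: ME-180 cervical cancer cells given 40 pM IL-6 alongside compound; SIE-controlled beta-lactamase reporter measured as 460/530 nm FRET emission ratio; % is scaled to controls: 0 for no effect and ±100 for the full control effect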
Outline: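 FRET read-out (405 nm excitation, 460/530 nm emission) of a beta-lactamase reporter under a STAT-inducible element in ME-180 cervical carcinoma cells. Cells with compound receive 40 pM IL-6 for 5 h. Values are normalised to AC90 stimulation and AC90 JAK-inhibitor controls.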

[5] = molecular target: Glucocorticoid receptor (Homo sapiens) (UniProt P04150); assay: GR-GFP Redistribution (AID 450;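 active = compounds whose dose series gives a full or clear partial fitted curve of increased nuclear translocation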; also: potency is read from the fitted curve at half-maximal effect); details: U2OS GR-GFP nuclear translocation, laser cytometry, 2 h
Glucocorticoid receptor (Homo sapiens), sequence (P04150 whole entry, looked up, the tested form may be a part): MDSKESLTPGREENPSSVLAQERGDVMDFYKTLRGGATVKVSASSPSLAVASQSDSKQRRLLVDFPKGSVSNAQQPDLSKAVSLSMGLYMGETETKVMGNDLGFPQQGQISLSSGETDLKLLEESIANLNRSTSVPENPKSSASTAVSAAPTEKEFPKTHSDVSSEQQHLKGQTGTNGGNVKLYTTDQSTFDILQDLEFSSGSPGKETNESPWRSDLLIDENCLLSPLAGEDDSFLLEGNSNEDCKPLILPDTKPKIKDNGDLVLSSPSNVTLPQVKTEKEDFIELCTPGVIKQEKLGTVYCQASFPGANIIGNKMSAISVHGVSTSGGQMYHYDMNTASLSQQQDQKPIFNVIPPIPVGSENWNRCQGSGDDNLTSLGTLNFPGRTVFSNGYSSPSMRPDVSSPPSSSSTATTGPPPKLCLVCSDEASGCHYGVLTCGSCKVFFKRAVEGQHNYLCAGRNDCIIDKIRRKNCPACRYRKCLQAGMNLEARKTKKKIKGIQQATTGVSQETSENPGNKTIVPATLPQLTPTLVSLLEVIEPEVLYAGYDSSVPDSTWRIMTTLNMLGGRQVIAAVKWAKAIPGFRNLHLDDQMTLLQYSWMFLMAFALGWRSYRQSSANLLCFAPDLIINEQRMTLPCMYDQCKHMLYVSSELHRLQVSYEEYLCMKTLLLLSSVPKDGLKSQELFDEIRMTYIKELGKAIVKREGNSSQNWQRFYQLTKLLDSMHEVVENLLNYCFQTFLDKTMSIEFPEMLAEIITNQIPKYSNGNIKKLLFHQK

[6] = molecular target: Glucocorticoid receptor (Homo sapiens) (UniProt P04150); assay: GR-EFC Redistribution (AID 451; calls by dose curve; also: potency is read from the fitted curve at half-maximal effect); details: CHO-K1 GR-EFC translocation, beta-gal luminescence, 2 h
Outline: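 Translocation of GR-ED fusion to nuclear EA restores b-gal, read by luminescence after 1 h room-temperature detection. Engineered CHO-K1 biosensor cells, 1,000/well, exposed 2 h at 37 C to titrations up to 46 uM final.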

[7] = molecular target: Mitogen-activated protein kinase 10 (Mus musculus) (UniProt Q61831); assay: JNK3 AlphaScreen Assay (AID 530); details: JNK3 lysate, c-Jun phosphorylation; series mostly up to 57.1 µM;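 also: kinase came from lysate of stimulated human HepG2 cells; signal reports phosphorylation of biotinylated GST-cJun 1-79 at Ser73 with 10 µM ATP; % is scaled to controls: 0 for no effect and ±100 for the full control effect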
Outline: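 Kinase buffer: 20 mM Tris-HCl pH 7.6, 10 mM MgCl2, 1 mM DTT, 0.1 mM Na3VO4, 0.01% Tween-20; ATP 10 uM. Substrate biotin-GST-cJun(1-79), enzyme from activated HepG2 lysates. Detection by Ser73 phospho-antibody AlphaScreen.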

[8] = molecular target: 3',5'-cyclic-AMP phosphodiesterase 4B (Homo sapiens) (UniProt Q07343); assay: qHTS Assay for Inhibitors of PDE-IV (AID 607; active = well fitted activation curve with a large enough effect in the main read-out, with a control signal flat, not every such curve was filed as active; also: potency is read from the fitted curve at half-maximal effect); details: HEK293 ACTOne CNG channel cells, membrane potential fluorescence; series mostly up to 22.9 µM
3',5'-cyclic-AMP phosphodiesterase 4B (Homo sapiens), sequence (Q07343 whole entry, looked up): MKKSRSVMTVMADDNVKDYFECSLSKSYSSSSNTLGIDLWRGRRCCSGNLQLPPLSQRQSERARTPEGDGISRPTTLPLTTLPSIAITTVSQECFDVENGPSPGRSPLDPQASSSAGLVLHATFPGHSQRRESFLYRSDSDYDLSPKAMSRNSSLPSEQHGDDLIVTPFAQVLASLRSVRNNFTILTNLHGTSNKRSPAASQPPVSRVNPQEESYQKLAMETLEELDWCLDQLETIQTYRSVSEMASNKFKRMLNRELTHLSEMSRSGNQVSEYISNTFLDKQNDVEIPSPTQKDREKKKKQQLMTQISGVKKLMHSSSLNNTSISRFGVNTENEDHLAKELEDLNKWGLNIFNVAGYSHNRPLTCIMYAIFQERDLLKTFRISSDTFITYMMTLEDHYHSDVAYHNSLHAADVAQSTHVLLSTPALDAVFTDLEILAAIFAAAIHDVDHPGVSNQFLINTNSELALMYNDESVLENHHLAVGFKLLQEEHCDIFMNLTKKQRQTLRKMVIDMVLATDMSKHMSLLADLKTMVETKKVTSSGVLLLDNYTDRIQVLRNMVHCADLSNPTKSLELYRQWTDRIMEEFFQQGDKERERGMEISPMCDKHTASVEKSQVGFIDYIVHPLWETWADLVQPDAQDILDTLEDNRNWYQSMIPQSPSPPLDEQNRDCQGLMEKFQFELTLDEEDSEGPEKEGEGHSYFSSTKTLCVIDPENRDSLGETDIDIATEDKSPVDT
Outline: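 Cell-based read-out of cAMP via a modified cyclic nucleotide-gated channel and membrane potential dye (535/590 nm) in HEK293 cells expressing PDE4 endogenously. Compounds tested up to 22.9 uM final; 100 uM RO 20-1724 reference.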

[9] = qHTS Assay for Lipid Storage Modulators (AID 1519; calls by dose curve); details: Drosophila S3 cells, BODIPY lipid droplet/cell ratio, laser cytometry, cells loaded with oleic acid; for activity change, negative = inhibition: at 57.5 µM (top of the series)
Outline: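 Cells seeded at 5,000 per well were treated with compounds over a concentration series and loaded with oleic acid (400 uM, as added). Lipid droplet fluorescence (488 nm excitation, 500-530 nm channel) was read by laser-scanning cytometry and normalized to 20 uM Triacsin C.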

[10] = Primary qHTS for small molecule stabilizers of the endoplasmic reticulum resident proteome: Secreted ER Calcium Modulated Protein (SERCaMP) assay (AID 1508630; active = well fitted curve in the direction sought with a large enough effect; an effect the other way counts as inactive or inconclusive; also: % is scaled to controls: 0 for no effect and ±100 for the full control effect); details: SH-SY5Y GLuc-SERCaMP (Gaussia luciferase released on ER calcium loss) secretion, thapsigargin, luminescence; series mostly up to 38.4 µM
Outline: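 The SH-SY5Y reporter protocol was run at 3 concentrations up to 38.3 uM (primary) or 11 concentrations (follow-up): 16 h compound, 100 nM thapsigargin for 4 h, then extracellular luciferase luminescence.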

[11] = molecular target: Cytochrome P450 1A2 (Homo sapiens) (UniProt P05177); assay: p450-cyp1a2 (AID 410; calls by dose curve; also: potency is read from the fitted curve at half-maximal effect;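 as to activity change, negative = inhibition: -100% = full effect of reference inhibitor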); details: recombinant CYP1A2, luciferin-ME demethylation, luminescence; series mostly up to 57 µM
Cytochrome P450 1A2 (Homo sapiens), sequence (P05177 whole entry, looked up): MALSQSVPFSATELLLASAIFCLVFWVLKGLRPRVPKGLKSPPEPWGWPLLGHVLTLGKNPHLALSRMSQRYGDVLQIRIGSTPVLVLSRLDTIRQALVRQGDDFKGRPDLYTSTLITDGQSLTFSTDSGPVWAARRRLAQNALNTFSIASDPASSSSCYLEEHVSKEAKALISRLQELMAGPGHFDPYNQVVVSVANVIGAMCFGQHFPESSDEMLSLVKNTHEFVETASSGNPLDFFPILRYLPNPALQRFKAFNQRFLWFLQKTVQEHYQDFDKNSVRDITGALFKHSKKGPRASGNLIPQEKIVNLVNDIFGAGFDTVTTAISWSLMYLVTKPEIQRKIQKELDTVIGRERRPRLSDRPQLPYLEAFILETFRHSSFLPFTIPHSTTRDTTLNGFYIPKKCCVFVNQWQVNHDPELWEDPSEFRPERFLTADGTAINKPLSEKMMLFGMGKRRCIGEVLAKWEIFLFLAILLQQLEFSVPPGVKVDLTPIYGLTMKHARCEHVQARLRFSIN
Outline: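 20nM CYP1A2, 100uM Luciferin-ME (=Km), 100mM KPO4; cpd 10 min RT; +NADPH regen, 60 min RT; stop/detect 20 min; luminescence. Normalized to furafylline 57 uM = full inhibition.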

[12] = molecular target: Cytochrome P450 3A4 (Homo sapiens) (UniProt P08684); assay: qHTS Assay for Inhibitors and Substrates of Cytochrome P450 3A4 (AID 884; active = well fitted curve in the direction sought with a large enough effect; an effect the other way counts as inactive or inconclusive; also: potency is read from the fitted curve at half-maximal effect; nearly all actives have a fitted effect of over 50% in size); details: recombinant CYP3A4, Luciferin-PPXE luminescence; series mostly up to 57.1 µM
Cytochrome P450 3A4 (Homo sapiens), sequence (P08684 whole entry, looked up): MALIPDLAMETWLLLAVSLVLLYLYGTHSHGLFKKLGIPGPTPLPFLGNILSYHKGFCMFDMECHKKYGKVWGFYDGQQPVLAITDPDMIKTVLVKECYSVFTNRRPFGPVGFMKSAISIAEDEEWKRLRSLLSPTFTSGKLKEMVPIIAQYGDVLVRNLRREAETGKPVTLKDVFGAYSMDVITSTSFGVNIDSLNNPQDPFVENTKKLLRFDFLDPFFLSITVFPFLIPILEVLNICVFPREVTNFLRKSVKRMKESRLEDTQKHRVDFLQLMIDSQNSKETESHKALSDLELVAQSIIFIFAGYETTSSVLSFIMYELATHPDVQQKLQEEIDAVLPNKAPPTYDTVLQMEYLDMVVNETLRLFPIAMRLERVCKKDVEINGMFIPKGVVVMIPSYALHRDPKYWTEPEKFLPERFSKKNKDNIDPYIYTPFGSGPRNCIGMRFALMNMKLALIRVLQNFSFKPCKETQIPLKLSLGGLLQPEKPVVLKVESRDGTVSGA
Outline: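 Luminescent readout of luciferin produced by CYP3A4 (20 nM) dealkylation of Luciferin-PPXE, 25 uM (its KM). NADPH-driven reaction ran 60 min at RT after 10 min compound preincubation; data scaled to 57 uM ketoconazole as 100% inhibition.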

[13] = molecular target: Cytochrome P450 3A4 (Homo sapiens) (UniProt P08684); assay: qHTS Assay for Activators of Cytochrome P450 3A4 (AID 885; active = well fitted curve in the direction sought with a large enough effect; an effect the other way counts as inactive or inconclusive; also: nearly all actives have a fitted effect of over 65% in size; also: potency is read from the fitted curve at half-maximal effect); details: recombinant CYP3A4, Luciferin-PPXE luminescence, 60 min; series mostly up to 57.1 µM
Outline: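 Luminescent readout of luciferin formed from 25 uM Luciferin-PPXE (KM level) by 20 nM CYP3A4 in 200 mM KPO4, with 60 min NADPH-driven reaction at room temperature after 10 min compound exposure. Ketoconazole (57 uM) defined 100% inhibition.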

[14] = Confirmation and Secondary Assay for Modulators of Hemoglobin Beta Chain Splicing at IVS2 654 locus (AID 910; active = well fitted curve in the direction sought with a large enough effect; an effect the other way counts as inactive or inconclusive;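 also: HeLa cells stably carrying EGFP split by mutant beta-globin IVS2-654 intron; per-well total GFP intensity by laser scanning cytometry after 2-day treatment; % of control where 0% means no effect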); details: HeLa EGFP-654 splicing reporter, GFP fluorescence, 48 h; series mostly up to 38.3 µM
Outline: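 Readout: per-well total peak green fluorescence (488 nm ex, 500–520 nm em) from objects 5–250 µm, reflecting correct splicing of an EGFP-654 reporter. Compounds were applied for 2 days at 37 °C to overnight-plated HeLa EGFP-654 cells; controls were DMSO and 500 nM IVS2-654 PNA.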

[15] = Confirmation and Secondary Assay for Modulators of Hemoglobin Beta Chain Splicing at IVS2 705 locus (AID 930; active = well fitted curve in the direction sought with a large enough effect; an effect the other way counts as inactive or inconclusive;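 also: HeLa cells stably expressing the EGFP-705 splicing reporter; GFP fluorescence per well restored by corrected splicing of the IVS2-705 intron in EGFP; % of control where 0% means no effect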); details: HeLa EGFP-705 splicing reporter, GFP fluorescence, 48 h; series mostly up to 38.3 µM
Outline: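 Splice-correction reporter: EGFP cDNA split by beta-globin intron 2 bearing the 705 mutation, stably in HeLa. Compound incubation 2 days, 37C; fluorescent objects 5-250 µm summed per well.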

[16] = molecular target: Cytochrome P450 2D6 (Homo sapiens) (UniProt P10635); assay: qHTS Assay for Inhibitors and Substrates of Cytochrome P450 2D6 (AID 891; active = well fitted curve in the direction sought with a large enough effect; an effect the other way counts as inactive or inconclusive; also: potency is read from the fitted curve at half-maximal effect; nearly all actives have a fitted effect of over 60% in size); details: recombinant CYP2D6, luciferin-ME EGE luminescence; series mostly up to 57.1 µM
Cytochrome P450 2D6 (Homo sapiens), sequence (P10635 whole entry, looked up): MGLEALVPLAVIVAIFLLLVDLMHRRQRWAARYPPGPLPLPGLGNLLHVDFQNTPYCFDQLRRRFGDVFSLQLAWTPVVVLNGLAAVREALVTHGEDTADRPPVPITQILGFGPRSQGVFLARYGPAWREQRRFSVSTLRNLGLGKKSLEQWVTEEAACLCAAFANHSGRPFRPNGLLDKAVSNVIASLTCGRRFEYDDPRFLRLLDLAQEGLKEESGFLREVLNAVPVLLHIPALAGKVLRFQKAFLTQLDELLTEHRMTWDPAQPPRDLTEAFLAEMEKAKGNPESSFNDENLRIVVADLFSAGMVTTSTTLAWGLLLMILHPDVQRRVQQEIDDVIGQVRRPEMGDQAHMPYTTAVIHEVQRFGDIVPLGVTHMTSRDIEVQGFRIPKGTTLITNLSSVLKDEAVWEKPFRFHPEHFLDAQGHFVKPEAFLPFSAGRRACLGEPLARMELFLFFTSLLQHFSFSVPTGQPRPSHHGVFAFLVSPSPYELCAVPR
Outline: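 Luminescent read-out of luciferin formed by 5 nM human CYP2D6 demethylating 30 uM Luciferin-ME EGE (Km level) over 60 min at room temperature after NADPH regeneration addition. Data normalized to full inhibition by 1.43 uM quinidine.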

[17] = qHTS Assay for Identification of Small Molecule Agonists for Hypoxia Response Element Signaling Pathway (AID 914; active = well fitted activation curve with a large enough effect in the signal ratio, with a control signal flat, not every such curve was filed as active; the % refers to the signal ratio; also: potency is read from the fitted curve at half-maximal effect); details: ME-180 (cervical carcinoma) HRE-bla reporter, beta-lactamase ratio, CoCl2, 17 h; activation: stronger effect = higher value
Outline: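 Cells were plated overnight, pin-dosed with compound in a titration series, co-stimulated with EC50 CoCl2 and incubated 17 hours at 37 degrees Celsius. CCF4 substrate was then loaded, and AC50 values came from the 460nm/530nm ratio.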

[18] = molecular target: Ubiquitin carboxyl-terminal hydrolase 1 (Homo sapiens) (UniProt O94782); assay: Inhibitors of USP1/UAF1: Pilot qHTS (AID 504865; active = well fitted curve in the direction sought with a large enough effect; an effect the other way counts as inactive or inconclusive;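 also: rhodamine fluorescence freed from ubiquitin-rhodamine substrate followed over time; top concentration of the series differs between compounds; % is scaled to controls: 0 for no effect and ±100 for the full control effect; nearly all actives have a fitted effect of over 35% in size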); details: purified USP1/UAF1, Ub-rhodamine cleavage fluorescence; series mostly up to 54.9 µM
Ubiquitin carboxyl-terminal hydrolase 1 (Homo sapiens), sequence (O94782 whole entry, looked up): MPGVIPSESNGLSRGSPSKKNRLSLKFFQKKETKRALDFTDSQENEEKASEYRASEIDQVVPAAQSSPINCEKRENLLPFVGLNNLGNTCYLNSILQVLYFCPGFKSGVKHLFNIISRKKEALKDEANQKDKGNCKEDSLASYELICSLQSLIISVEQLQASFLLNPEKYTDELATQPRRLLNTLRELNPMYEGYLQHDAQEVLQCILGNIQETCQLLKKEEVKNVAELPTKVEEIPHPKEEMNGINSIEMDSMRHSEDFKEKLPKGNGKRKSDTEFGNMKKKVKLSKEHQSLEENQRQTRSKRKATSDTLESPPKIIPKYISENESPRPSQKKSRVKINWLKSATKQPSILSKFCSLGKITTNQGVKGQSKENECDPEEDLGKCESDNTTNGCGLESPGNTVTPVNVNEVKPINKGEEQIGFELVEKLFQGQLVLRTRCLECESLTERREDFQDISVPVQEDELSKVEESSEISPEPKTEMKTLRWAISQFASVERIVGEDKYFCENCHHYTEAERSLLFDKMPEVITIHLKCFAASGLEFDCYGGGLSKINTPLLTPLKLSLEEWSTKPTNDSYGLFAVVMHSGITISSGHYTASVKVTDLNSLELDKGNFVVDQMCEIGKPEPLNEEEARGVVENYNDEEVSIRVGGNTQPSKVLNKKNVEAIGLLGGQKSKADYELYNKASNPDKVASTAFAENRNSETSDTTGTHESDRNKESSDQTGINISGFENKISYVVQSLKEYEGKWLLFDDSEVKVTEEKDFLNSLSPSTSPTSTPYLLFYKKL
Outline: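 USP1/UAF1 complex at 1 nM preincubated 15 min at room temperature with compound, then Ub-Rho substrate added at 150 nM final. Fluorescence (480/540 nm) read kinetically in 50 mM HEPES pH 7.8, 0.5 mM EDTA, 1 mM TCEP, 0.1 mg/ml BSA, 0.01% Tween-20.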

[19] = measured here: cell count channel max response
[20] = measured here: lipid channel max response

SMILES	Potency [1]	activity change, negative = inhibition [2]	activity change, negative = inhibition [3]	activity, negative = inhibition [4]	Potency [5]	Potency [6]	Potency [7]	Potency [8]	activity change, negative = inhibition [9]	max response [9, 19]	max response [9, 20]	outcome [10]	Potency [11]	Potency [12]	Potency [13]	Potency [14]	outcome [15]	Potency [16]	Potency [17]	Potency [18]
COc1ccc(-c2nc3cnc(Oc4ccccc4)nc3n(Cc3cccs3)c2=O)cc1	> 11.4 µM (inactive)	0.136% (inactive)	-1.73% (inactive)	16.1% (inactive)	> 9.22 µM (inactive)	> 46 µM (inactive)	inactive	inactive	-0.637% (inactive)	27.6%	28.4%	inactive								
CS(=O)(=O)Nc1cccc(-c2nc(NCc3cccs3)c3ccccc3n2)c1	> 2.29 µM (inactive)	-19.7% (inactive)			> 46 µM (inactive)	> 46 µM (inactive)			6.98% (inactive)	-9.8%	-2.81%	inactive	1 µM (active)	3.16 µM (active)	inactive	inactive	inactive			
COc1ccccc1CN1CCCC2(CCN(C(=O)c3cnccn3)CC2)C1	> 11.4 µM (inactive)	4.14% (inactive)				> 46 µM (inactive)	inactive	inactive	3.91% (inactive)	-6.38%	0.432%	inactive	inactive		inactive			3.98 µM (active)		
Cc1ccccc1-c1nc(NCCN2CCOCC2)c2ccccc2n1	> 11.4 µM (inactive)	-10.8% (inactive)	-9.08% (inactive)	-0.303% (inactive)	> 46 µM (inactive)	> 46 µM (inactive)	inactive	inactive	8.15% (inactive)	17.4%	26.1%	inactive				inactive	inactive			
CN(C)c1ncc2nc(-c3ccc(F)cc3)c(=O)n(C3CC3)c2n1	> 11.4 µM (inactive)	18.2% (inactive)				> 46 µM (inactive)	inactive	2 µM (active)	2.01% (inactive)	10.2%	13.7%	inactive	1.58 µM (active)						2.51 µM (active)	
O=C(c1ccncc1)N1CCC[C@@]2(CCN(C(c3ccccc3)c3ccccc3)C2)C1	> 11.4 µM (inactive)	-4.57% (inactive)	17.1% (inactive)	0.76% (inactive)		> 46 µM (inactive)	inactive		-4.39% (inactive)	-3.62%	-3.76%	inactive								
O=C(c1csnn1)N1CCC[C@@]2(CCN(C(c3ccccc3)c3ccccc3)C2)C1	> 11.4 µM (inactive)	8.26% (inactive)	29.4% (inactive)	26.4% (inactive)		> 46 µM (inactive)	inactive	inactive	-19.7% (inactive)	-5.14%	-20.5%	inactive								
COC(=O)N1CCC2(CC1)CCN(C(c1ccccc1)c1ccccc1)CC2	> 11.4 µM (inactive)	-7.14% (inactive)				> 46 µM (inactive)	inactive	inactive	2.35% (inactive)	5.65%	12.4%	inactive	inactive		12.6 µM (active)			7.94 µM (active)		
COc1ncc2nc(-c3ccccc3)c(=O)n(C[C@H]3CCCO3)c2n1	> 11.4 µM (inactive)	-19.2% (inactive)	-13.8% (inactive)	0.632% (inactive)	> 9.22 µM (inactive)	> 46 µM (inactive)	inactive	inactive	1.51% (inactive)	9.98%	14.7%	inactive			inactive					
O=c1c(-c2cc(F)cc(F)c2)nc2cncnc2n1Cc1ccc(F)cc1	> 11.4 µM (inactive)	-2.14% (inactive)	-15.1% (inactive)	-0.133% (inactive)	> 9.22 µM (inactive)	> 46 µM (inactive)	inactive	inactive	-8.57% (inactive)	-5.87%	-11%	inactive			inactive					
Cc1cccc(CNc2ncnc3ccc(-c4ccccc4C#N)cc23)c1	> 11.4 µM (inactive)	-28.4% (inactive)	12.9% (inactive)	-7.62% (inactive)	> 46 µM (inactive)	> 46 µM (inactive)	inactive		0.748% (inactive)	4.98%	4.86%	inactive				inactive	inactive			
CN(C)C(=O)c1ccc(-c2ccc3ncnc(NC4CCNCC4)c3c2)cc1	> 11.4 µM (inactive)	-6.93% (inactive)	7.8% (inactive)	14.8% (inactive)	> 46 µM (inactive)	> 46 µM (inactive)	inactive	inactive	6.36% (inactive)	9.43%	16.5%	inactive				inactive	inactive			inactive
O=C(c1ccco1)N1CCC[C@@]2(CCN(c3ncccn3)C2)C1	> 11.4 µM (inactive)	-6.68% (inactive)	-7.21% (inactive)	-5.91% (inactive)		> 46 µM (inactive)	inactive		3.43% (inactive)	17.7%	23.3%	inactive								
Cc1nc2cnc(N3CCNCC3)nc2n(C2CC2)c1=O	> 11.4 µM (inactive)	5.94% (inactive)	3.04% (inactive)	-7.48% (inactive)	> 9.22 µM (inactive)	> 46 µM (inactive)	inactive	inactive	0.607% (inactive)	18.2%	19.1%	inactive								
